An excerpt weighted towards active compounds, which were near 3.5% of everything screened.
MITF inh – human MITF inhibition, primary screen; AID 1259374; inhibition, % at 2.6 µM; O75030; actives 0.91% (n = 650,000); AlphaScreen MITF homodimerization, bead proximity signal; in the data active = inhibition above about 50%
Target sequence (O75030 whole entry, looked up): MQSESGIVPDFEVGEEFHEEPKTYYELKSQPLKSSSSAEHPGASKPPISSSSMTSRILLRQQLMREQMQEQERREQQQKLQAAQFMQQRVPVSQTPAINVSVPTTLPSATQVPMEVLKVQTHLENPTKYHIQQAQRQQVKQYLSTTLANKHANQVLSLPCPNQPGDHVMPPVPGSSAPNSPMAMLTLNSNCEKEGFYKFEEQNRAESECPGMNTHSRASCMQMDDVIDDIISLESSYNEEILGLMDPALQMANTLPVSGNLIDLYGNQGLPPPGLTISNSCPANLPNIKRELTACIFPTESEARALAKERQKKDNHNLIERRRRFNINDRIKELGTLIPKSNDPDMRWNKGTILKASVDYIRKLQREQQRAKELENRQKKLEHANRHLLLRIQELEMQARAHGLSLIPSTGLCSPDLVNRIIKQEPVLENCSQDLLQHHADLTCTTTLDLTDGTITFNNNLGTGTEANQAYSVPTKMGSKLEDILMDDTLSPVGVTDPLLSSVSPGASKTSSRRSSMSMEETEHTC
FBW7 act – activators of human E3 ligase FBW7; AlphaScreen FBW7–phospho-cyclin E peptide binding, activator screen; normalized activity (activation), % at 26.1 µM; actives 0.13% (n = 650,000); Q969H0; in the data active = normalized activity above about 1.9%;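 note: purified mutant Fbw7 with reduced substrate affinity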
GPR151 ag – human GPR151 activation. Q8TDV0. PathHunter beta-arrestin GPR151 cells, luminescence. activation, % at 11.2 µM. actives 1% (n = 650,000). AID 1508602; in the data active = activation above about 4.9%
TEAD-YAP block – TEAD-YAP interaction inhibition. HEK-TIYL cells, TEAD-Gal4/YAP UAS-luciferase luminescence. inhibition, % at 9.12 µM. actives 1.4% (n = 640,000); in the data active = inhibition above about 32%
Numbers stand for hits; . = inactive; / = no result shown.

SMILES	MITF inh	FBW7 act	GPR151 ag	TEAD-YAP block
Cc1ccc2nc(Cl)c3cc(C(=O)NCCN(C)C)sc3c2c1	.	.	.	.
COc1ccc(C2CC(=O)C3=C(C2)NC(C)=C(C(=O)OCc2ccccc2)C3c2cccc([N+](=O)[O-])c2)cc1 (stereo unspecified)	.	.	.	59.3
Nc1ccc(S(=O)(=O)O)c2cccc(O)c12	71	.	.	.
Cc1cccc(NC(=O)Nc2cnn(-c3cccc(C(=O)Nc4cc(C)c(C)c(C)c4)c3)c2)c1	.	.	.	.
Cc1cc(C)c(-c2cc([C@H](C)O/N=C/[C@@H](C)[C@H](OCc3ccccc3)C(C)C)on2)c(C)c1	.	.	.	/
CC(C)n1cnc2c(NCCc3ccc(O)cc3)nc(-c3ccc(C(N)=O)cc3)nc21	.	.	.	52
O=C(Nc1ccc2ncsc2c1)c1ccc(F)cc1	.	.	.	.
Cc1ccc(OCC(=O)Nc2ccccc2F)c(Br)c1	.	.	.	38
CCC(C(=O)Nc1ccc(C(=O)O)cc1)c1ccccc1 (stereo unspecified)	.	.	.	.
COc1ccc(CCNC(=O)c2cc(S(=O)(=O)N3CCCCC3)ccc2F)cc1OC	.	.	.	.
Cc1nc2ccccn2c1-c1csc(N)n1	.	.	.	44
Cc1noc(CNC(=O)C2CCN(C(=O)COc3ccccc3F)CC2)n1	.	.	.	.
COc1ccc(N2CC(NC(=O)C3CCCC3)CC2=O)cc1 (stereo unspecified)	.	.	.	.
COc1cccc2c1C(=O)c1c(O)c3c(c(O)c1C2=O)C[C@@](O)(C(C)=O)C[C@@H]3O[C@H]1C[C@H](N)[C@H](O)[C@H](C)O1	.	.	.	93
CN=c1scc(-c2cccc(Br)c2)n1/N=C/c1ccncc1	.	.	.	.
O=C(Nc1cccc(C(=O)O)c1)/C(=C/c1ccc([N+](=O)[O-])cc1)NC(=O)c1ccccc1	.	.	.	.
O=S(=O)(c1ccc(Cl)s1)N1CCc2ccccc2C1	.	.	.	41
CCOC(=O)c1c(NC(=O)/C=C/C(N)=O)sc2c1CCCC2	.	.	.	43.1
COc1ccc(-c2nc(NC3CCN(Cc4ccccc4)CC3)c3ncn(-c4ccsc4)c3n2)cc1	.	.	.	.
COc1ccc2c(c1)cc(C)c1nn(CC(=O)N(C)C3CCCCC3)c(=O)n12	.	.	.	.
CC(=O)N/C(=N\c1nc(C)cc(C)n1)Nc1cccc(C)c1	.	.	.	.
Cc1ccc(CNc2cc(C)nc(-n3nc(C)cc3C)n2)cc1	.	.	.	67
COc1cc(C(=O)Nc2cc(C(=O)N3c4ccc(F)cc4CCC3C)ccc2N2CC3CC(C2)c2cccc(=O)n2C3)cc(OC)c1OC (stereo unspecified)	.	.	.	.
O=C(CCc1ccccc1)Nc1cc([N+](=O)[O-])ccc1F	.	.	.	61.1
Cc1ccccc1OCC(=O)Nc1cc(-c2nc3ccccc3s2)ccc1Cl	.	.	.	.
SMILES	MITF inh	FBW7 act	GPR151 ag	TEAD-YAP block
c1ccc(-c2nnc(-c3ccccn3)nc2-c2ccccc2)cc1	.	.	.	.
N#Cc1c(NC(=O)c2cccc3ccccc23)sc2c1CCCC2	.	.	.	43
NC(=S)N/N=C/c1cccc(O)c1O	106.1	.	.	.
COC(=O)C1=C(C)N=c2s/c(=C\c3ccccc3)c(=O)n2C1c1ccc(OC)cc1 (stereo unspecified)	.	.	.	.
CCOc1ccc(N(CC(=O)N2CCOCC2)S(C)(=O)=O)cc1	.	2.1	.	.
CC(NC(=O)C1CC1)c1nnc2n1CCN(Cc1ccc3c(c1)Cc1ccccc1-3)CC2 (stereo unspecified)	.	.	.	.
O=C(Cc1ccccc1F)N1CCC(n2nc(C3CC3)ccc2=O)CC1	.	.	.	.
CC(Nc1ncnc2ccccc12)c1ccccc1 (stereo unspecified)	.	.	.	56.0
Cc1cc(C)n(Cc2ccc(C(=O)N/N=C/c3ccc(O)cc3O)cc2)n1	.	.	.	61
COc1cccc(C(=O)Nc2ccc(O)c(C)c2)c1	.	.	.	84
COc1cccc(C2C(C#N)=C(N)Oc3cc4ccccc4cc32)c1 (stereo unspecified)	.	.	.	43
CCN(CC)c1ccc2cc(-c3ccccn3)c(=O)oc2c1	.	2.7	.	93
Cc1ccccc1NC(=O)Nc1ccccc1C	.	.	.	.
Oc1c(C=NC2CCCCCC2)sc2ccccc12	.	.	.	37.7
CCOc1ccc(N=Cc2sc3ccccc3c2O)cc1	.	.	.	87.9
Cc1ccc(-c2nc3cc(Cl)ccc3o2)cc1NC(=O)c1ccc([N+](=O)[O-])cc1	.	.	.	.
COc1ccccc1CNS(=O)(=O)c1ccc(F)c(C(=O)Nc2ccc(C)c(C)c2)c1	.	.	.	.
O=C1N=C(N2CCCC(CO)C2)S/C1=C/c1cccc2ccccc12 (stereo unspecified)	.	.	.	60.9
